Most compounds without a hit are left out; they make up all but 5.3% or so of the library.
BAZ2B inh: BAZ2B (human) inhibition; AlphaScreen BAZ2B-H3K14Ac peptide displacement; Potency, µM (titrated, usually from 114 µM), actives largely listed as inhibitors; 360,000 tested, 4.4% active; also: nearly all actives have a fitted effect of over 60% in size
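Compounds, titrated to a top concentration of 110 uM, were incubated 30 min at room temperature with preformed BAZ2B/acetyl-K14 H3 peptide complex (50 nM each). Proximity signal was measured by AlphaScreen after 20 min with beads.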
HP1b binding inh: blocks HP1-beta chromodomain binding to methylated histone tails; 390,000 tested, 0.56% active; AlphaScreen HP1-beta / biotin-H3K9me3 peptide binding; P83916; Potency, µM (top dose mostly 114 µM), usual class: inhibitors; AID 540317; also: nearly all actives have a fitted effect of over 70% in size
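AlphaScreen: HP1-beta (50 nM) preformed 30 min with biotin-H3(1-18)K9me3 peptide (50 nM) in PBS pH 7.4, 0.01% Tween-20. Compound added for 30 min at RT, then streptavidin donor/nickel chelate acceptor beads (10 ug/mL) for 30 min.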
TDP1 inh: inhibitors of human tyrosyl-DNA phosphodiesterase TDP1; Q9NUW8; recombinant TDP1, AlphaScreen DNA substrate cleavage; Potency, µM (top dose mostly 130 µM), most hits filed as inhibitors; 350,000 tested, 0.28% active; AID 485290; also: nearly all actives have a fitted effect of over 40% in size
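Here, a 5' biotin and 3' phosphotyrosine-FITC DNA oligonucleotide reports Tdp1 activity: intact substrate bridges AlphaScreen beads, while cleavage leaves a 3' phosphate and drops signal. All incubations at room temperature.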
JMJD2A Tudor inh: blocks the human JMJD2A Tudor domain | AlphaScreen JMJD2A-Tudor / H3K4me3 peptide binding | Potency, µM (top dose mostly 114 µM), most hits filed as inhibitors | O75164 | AID 504339 | 390,000 tested, 4.4% active; also: nearly all actives have a fitted effect of over 50% in size
Target sequence (O75164 whole entry, looked up, the tested form may be a part): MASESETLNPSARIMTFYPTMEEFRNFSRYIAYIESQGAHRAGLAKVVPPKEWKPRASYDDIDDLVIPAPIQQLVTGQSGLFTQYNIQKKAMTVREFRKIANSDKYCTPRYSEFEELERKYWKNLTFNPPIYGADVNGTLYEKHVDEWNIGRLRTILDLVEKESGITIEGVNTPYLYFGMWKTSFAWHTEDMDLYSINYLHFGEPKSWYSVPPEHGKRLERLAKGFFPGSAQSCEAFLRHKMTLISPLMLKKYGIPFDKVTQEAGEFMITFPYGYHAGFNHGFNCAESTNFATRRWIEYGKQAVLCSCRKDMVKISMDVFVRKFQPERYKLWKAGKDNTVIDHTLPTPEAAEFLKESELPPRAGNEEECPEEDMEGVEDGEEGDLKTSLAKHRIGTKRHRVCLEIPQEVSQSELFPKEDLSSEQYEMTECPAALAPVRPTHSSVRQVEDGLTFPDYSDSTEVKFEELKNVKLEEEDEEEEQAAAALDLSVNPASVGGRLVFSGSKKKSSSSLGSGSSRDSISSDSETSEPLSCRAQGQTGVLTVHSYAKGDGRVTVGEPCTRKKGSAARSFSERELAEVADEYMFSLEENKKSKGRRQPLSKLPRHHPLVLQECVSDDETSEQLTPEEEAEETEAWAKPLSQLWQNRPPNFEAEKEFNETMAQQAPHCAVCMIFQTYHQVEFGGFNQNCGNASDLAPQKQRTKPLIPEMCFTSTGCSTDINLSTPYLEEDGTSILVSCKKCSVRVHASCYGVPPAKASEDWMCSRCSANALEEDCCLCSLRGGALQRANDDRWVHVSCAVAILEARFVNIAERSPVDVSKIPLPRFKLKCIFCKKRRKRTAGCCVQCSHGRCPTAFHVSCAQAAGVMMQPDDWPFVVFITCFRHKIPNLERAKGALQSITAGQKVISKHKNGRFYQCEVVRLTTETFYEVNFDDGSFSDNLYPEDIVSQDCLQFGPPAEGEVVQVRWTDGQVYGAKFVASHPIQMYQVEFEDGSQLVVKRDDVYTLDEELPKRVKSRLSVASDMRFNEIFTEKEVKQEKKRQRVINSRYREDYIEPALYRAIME
CtBP-E1A blk: inhibitors of CtBP/E1A interaction. AlphaScreen GST-E1A/His-CtBP binding, 1536-well; stronger effect = lower value. activity change, % (concentration not given with the values). 340,000 tested, 0.49% active. AID 651724; in the data active = activity change below about -65%; inconclusive = mostly about -30% to -63%
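Protein mix (5X: 125 nM each GST-E1A, His-CtBP) was incubated with pinned compound 2 h at 37 deg C in dark, in 50 mM Tris pH 8.0 buffer with 300 mM NaCl. Glutathione donor and nickel acceptor beads followed; AlphaScreen signal read after 1 h.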
Six1-Eya2 inh: blocks human Six1 binding to Eya2. Q15475+O00167. AlphaScreen GST-Six1/His-Eya2 binding, biochemical; stronger effect = lower value. activity change, % (test concentration not listed). 360,000 tested, 0.56% active. AID 651725; in the data active = activity change below about -65%; inconclusive = mostly about -30% to -63%
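AlphaScreen luminescence read after one hour at 37 °C in darkness. Pin-transferred compounds met GST-Six1 and His-Eya2 protein (5X stock 250 nM/500 nM) plus glutathione donor and Ni-chelate acceptor beads (5X, 50 ug/mL).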
A number is an active result; 0 = inactive; ? = inconclusive; - = not tested or not shown; [ ] = another dose, or the depositor's remark. Unless noted, calls follow the shape of the dose curve; as a rule, active = well fitted inhibition curve with a large enough effect; inconclusive = small, poorly fitted or top-dose-only effect; inactive = no such curve, though single readings can be large or run the other way.

SMILES | BAZ2B inh | HP1b binding inh | TDP1 inh | JMJD2A Tudor inh | CtBP-E1A blk | Six1-Eya2 inh
NNc1nccc(Nc2ccccc2C(=O)O)n1 | 25µM | 0 | 0 | ? | -67 | -90
O=c1[nH]c(N/N=C/c2ccc(O)cc2)nc2ccccc12 | 0 | 0 | 0 | 0 | -68 | ?
CC1C/C(=C/c2ccncc2)C(=O)/C(=C/c2ccncc2)C1 (stereo not drawn) | ? | 0 | 0 | 0 | 0 | 0
CCOC(=O)c1ccc(-n2c(CCC(=O)O)ccc2-c2ccc(Br)cc2)cc1 | 50µM | ? | - | ? | - | -
CC(=O)Nc1nonc1-c1nnc(SCC(=O)Nc2cc(Cl)ccc2C)n1C | 0 | 0 | 0 | 0 | - | -
Cc1cc(/C=N/O)c(C)n1-c1cccc(Cl)c1 | 50µM | ? | 0 | ? | 0 | 0
COc1ccc(N=Nc2cc(C)ccc2O)cc1 | 8.9µM | 14µM | - | 25µM | ? | ?
COc1ccccc1NC(=S)NCCc1c[nH]c2ccccc12 | 44.7µM | 8.91µM | 0 | ? | 0 | 0
COc1ccc(C(=O)c2cn(Cc3cccc(C)c3)c3cc4c(cc3c2=O)OCO4)cc1 | ? | 0 | 0 | 0 | - | -
Cc1ccc(/C=C(\C#N)C(=O)Nc2ccc(Br)cc2)o1 | 0 | 0 | 0[12.3 µM] | 0 | - | -
O=C(CSc1nnc(SCc2cccc3ccccc23)s1)Nc1ccc(C(=O)O)cc1 | ? | ? | 0 | 13µM | 0 | 0
CC1CCN(C(CNS(=O)(=O)c2ccccc2)c2ccccc2)CC1 (stereo not drawn) | 0 | 0 | 0 | 0 | 0 | 0
COc1ccc(-n2c(C)cc(-c3csc(N)n3)c2C)cc1 | 44.7µM | ? | 0 | 44.7µM | 0 | 0
NC(=O)c1ccc[n+]([C@H]2O[C@@H](COP(=O)([O-])OP(=O)(O)OC[C@H]3O[C@@H](n4cnc5c(N)ncnc54)[C@H](O)[C@@H]3O)[C@H](O)[C@@H]2O)c1 | 35.5µM | 0 | - | 79.4µM | 0 | 0
O=C(CC1S/C(=N/N=C2CCCCCC2)NC1=O)Nc1ccccc1F (stereo not drawn) | 0 | 0 | 0 | 0 | 0 | 0
CCOc1ccccc1NC(=O)Cn1c(=O)oc2cc(Cl)ccc21 | 0 | 0 | - | 0 | 0 | 0
CCC1CCCCN1CCCCOc1cccc(Cl)c1 (stereo not drawn) | ? | ? | - | 18µM | 0 | 0
CCOc1ccc(CNCc2ccccc2Cl)cc1 | 0 | 0 | 0 | 0 | 0 | 0
COc1ccc(/C=C2\SC(=S)N(C(Cc3ccccc3)C(=O)O)C2=O)cc1 (stereo not drawn) | 40µM | ? | 0 | ? | 0 | 0
CCC(=O)N1c2ccccc2CC1C(=O)NCc1cccc(OC)c1OC (stereo not drawn) | 0 | 0 | 0 | 0 | - | -
CCOc1ccccc1NC(=O)c1cc2c(=O)n(Cc3cccnc3)ccc2nc1C | 0 | 0 | 0 | 0 | - | -
COc1cccc(NC(=O)c2sc3nc(C)c(C(=O)Nc4ccc(C)cc4C)c(-c4ccccc4Cl)c3c2N)c1 | 0 | 0 | 0 | 0 | - | -
Cc1ccc(C(=O)/C=C/c2cn(CC(O)CN3CCCCCC3)c3ccccc23)cc1 (stereo not drawn) | ? | 0 | 0 | 50µM | - | -
CCN(CC)CCC(c1cc(OC)c(OC)c(OC)c1)c1c(OC)cc(OC)c2c1OC(=O)CC2c1ccc(N(C)C)cc1 (stereo not drawn) | - | 0 | 0 | 32µM | - | -
Cc1ccsc1CCN1C(=O)N(c2ccccc2)C(=O)C1CC(=O)Nc1ccc(F)cc1 (stereo not drawn) | 0 | 0 | 0 | 0 | - | -
SMILES | BAZ2B inh | HP1b binding inh | TDP1 inh | JMJD2A Tudor inh | CtBP-E1A blk | Six1-Eya2 inh
Cc1c(CCC(=O)NCCCCCC(=O)O)c(=O)oc2cc3occ(-c4ccccc4)c3cc12 | ? | 0 | - | 0 | - | -68
Cc1ccc(OCC(=O)c2ccc(Cl)s2)c([N+](=O)[O-])n1 | 50µM | 0 | 0 | 56µM | 0 | 0
O=S(=O)(c1ccccc1)N1N=C(c2ccc(O)cc2)CC1c1ccco1 (stereo not drawn) | ? | 0 | 0 | 0 | 0 | 0
COc1cccc(C(=O)N2CCC(N3CC(C)OC(C)C3)CC2)c1 (stereo not drawn) | 50µM | ? | 0 | 6.3µM | 0 | 0
Cc1cc(S(=O)(=O)N(Cc2ccc(C(C)(C)C)cc2)Cc2cccs2)ccc1-n1cnnn1 | 0 | 0 | 0 | 0 | 0 | 0
Cc1ccc(S(=O)(=O)N2CCOCC2)cc1C(=O)Nc1ccc(N2CCCCCC2)cc1 | 39.8µM | ? | 0 | 22.4µM | ? | ?
COc1ccc(C(=O)/C=C/c2ccc(OC)c(CN3CCOCC3)c2)cc1 | ? | 0 | 0 | ? | ? | 0
CC(C)N1CCc2c(sc(NC(=O)c3ccc(C(=O)c4ccccc4)cc3)c2C(N)=O)C1 | ? | 0 | 0 | 56µM | 0 | 0
CSc1ccc(CCNC(=O)c2sc3ncccc3c2-n2cccc2)cc1 | 0 | 0 | 0 | 0 | - | -
COc1ccc(N2CCN(C(=O)CN(c3ccc(OC)cc3)S(=O)(=O)c3ccccc3)CC2)cc1 | ? | 0 | 0 | ? | 0 | ?
Oc1cccnc1CN1CCOCC1 | - | 0 | - | 7.94µM | 0 | 0
O=C(N/N=C\c1ccc2c(c1)OCO2)c1cncc(Br)c1 | 0 | 0 | 50.1µM | ? | 0 | 0
CCOC(=O)c1c(C)oc2c1c(C=NCc1ccccn1)c(O)c1ccccc12 | ? | 0 | 0 | ? | 0 | -75
CN(C)c1ccc(-n2c(CCC(=O)O)ccc2-c2ccccc2)cc1 | 28µM | ? | 0 | 50µM | - | -
COc1cc(Cl)c(C)cc1NC(=O)CSc1cc(=O)n(C)c2cc(Cl)ccc12 | - | 0 | 0 | 0 | - | -
Cc1sc2ncnc(Nc3ccc(N4CCOCC4)cc3)c2c1-c1ccccc1 | ? | 0 | 0 | 35µM | - | 0
Cc1ccc(-n2nc(-c3ccco3)cc2C(=O)O)c(C)c1 | 45µM | 0 | - | 56µM | 0 | 0
FC(F)(F)c1cc(NC(=S)Nc2ccc3cc4ccccc4cc3c2)cc(C(F)(F)F)c1 | - | - | 0 | - | - | -
CCCN1CCN(CCCNC(=O)c2c(C)nn(-c3ccc(F)cc3)c2-n2cccc2)CC1 | 0 | 0 | 0 | 0 | - | -
CC(=O)c1ccc(NC(=O)c2cccc(NC(=O)N3CCSc4ncccc43)c2)cc1 | 0 | 0 | 0 | 0 | - | -
Clc1cccc(N/N=C/c2ccc(N3CCOCC3)cc2)c1 | 0 | 0 | 0 | ? | 0 | 0
COCCNC(=O)c1ccc(-c2nc(CN3CCc4ccccc43)c(C)o2)cc1 | 0 | 0 | 0 | 0 | - | -
CCn1cc(S(=O)(=O)c2ccc(OC)cc2)c(=O)c2cc(F)c(N3CCC(C)CC3)cc21 | 0 | 0 | 0 | 0 | - | -
O=C(N/N=C/c1ccc(O)c([N+](=O)[O-])c1)C(O)(c1ccccc1)c1ccccc1 | 0 | 0 | - | 0 | 0 | 0
CCCCCNc1nc(NCCCO)c(C#N)c2c1CN(C)CC2 | 0 | 0 | 0 | 0 | 0 | 0
COc1cccc(-n2c(=O)c3ccccc3n3c(=S)[nH]nc23)c1 | 0 | 0 | 0 | 11µM | 0 | 0
COc1cccc(NC(=O)CSCc2cc(=O)c3ccc(C)c(C)c3[nH]2)c1 | 0 | 0 | 0 | 0 | - | -
COc1ccc([N+](=O)[O-])cc1NS(=O)(=O)c1cccc(C(=O)OC2CCOC2=O)c1 (stereo not drawn) | - | 0 | 0 | 0 | 0 | 0
O=c1c2ccccc2nc2c3ccccc3c(NCCN3CCOCC3)nn12 | 0 | - | 0 | - | - | -
